The nature of experiment [1]: AP1 Signaling Pathway (AID 357). Note: % is set by controls: 0 for no effect and ±100 for the full control effect. The note with it: ME-180 AP-1-bla reporter, EGF-induced, beta-lactamase ratio, 5 h. The method in brief: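 Modulation of EGF-driven AP-1 transcription was assessed with a beta-lactamase reporter in ME-180 cells. Compound and EC50 EGF were co-incubated 5 hours at 37 °C before 2.5-hour CCF4 loading at room temperature and dual-emission reading.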

Experiment [2] has as its target Cytochrome P450 1A2 (Homo sapiens) (UniProt P05177). The experiment is described as follows: p450-cyp1a2 (AID 410; calls by dose curve; note: potency is the fitted concentration of half-maximal effect). The following applies: recombinant CYP1A2, luciferin-ME demethylation, luminescence; series mostly up to 57 µM. In a few lines: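 Luminescent readout of luciferin formed from Luciferin-ME by human CYP1A2; data normalized against complete inhibition by 57 uM furafylline. Enzyme 20nM, substrate 100uM at Km, 100mM KPO4 buffer, 60 min reaction at room temperature.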

The nature of experiment [3]: Stat Signaling Pathway (AID 446).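 Note: ME-180 cervical cancer cells given 40 pM IL-6 alongside compound; SIE-controlled beta-lactamase reporter measured as 460/530 nm FRET emission ratio; % is set by controls: 0 for no effect and ±100 for the full control effect.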 The following applies: ME-180 SIE beta-lactamase reporter, IL-6 stimulated, 5 h. In a few lines:
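Reporter line: ME-180 cervical carcinoma, SIE-beta-lactamase. Treatment: compound with 40 pM IL-6, 5 hrs, 37 C, in low-serum OPTI-MEM with 10 mM HEPES pH 7.3. Detection: 460/530 nm fluorescence.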

The target of experiment [4] is Glucocorticoid receptor (Homo sapiens) (UniProt P04150). As to the kind of experiment: GR-GFP Redistribution (AID 450;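 active = compounds whose dose series gives a full or clear partial fitted curve of increased nuclear translocation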; note: potency is the fitted concentration of half-maximal effect). The note with it: U2OS GR-GFP nuclear translocation, laser cytometry, 2 h.
For experiment [5] the target is unchanged. As to the kind of experiment: GR-EFC Redistribution (AID 451; calls by dose curve; note: potency is the fitted concentration of half-maximal effect). The following applies: CHO-K1 GR-EFC translocation, beta-gal luminescence, 2 h. In a few lines:
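CHO-K1 cells expressing nuclear EA and GR-ED fragments of b-gal; compounds titrated up to 46 uM final, 2 h at 37 C. GR nuclear translocation read as complemented b-gal luminescence after 1 h RT detection.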

Experiment [6] addresses Mitogen-activated protein kinase 10 (Mus musculus) (UniProt Q61831). The experiment is described as follows: JNK3 AlphaScreen Assay (AID 530).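 For activity change, negative = inhibition: signal reports phosphorylation of biotinylated GST-cJun 1-79 at Ser73 with 10 µM ATP; % is set by controls: 0 for no effect and ±100 for the full control effect.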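 Note: kinase came from lysate of stimulated human HepG2 cells.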 Note: potency is the fitted concentration of half-maximal effect. The following applies: JNK3 lysate, c-Jun phosphorylation; series mostly up to 57.1 µM. In a few lines: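 Pre-activated (IL-1β/TNFα) JNK3 in HepG2 lysates phosphorylates biotin-GST-cJun(1-79), 10 uM ATP; anti-phospho-cJun(Ser73) AlphaScreen read at room temperature, pH 7.6 Tris buffer. Compounds pre-incubated 15 min as titrations.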

Experiment [7] deals with 3',5'-cyclic-AMP phosphodiesterase 4B (Homo sapiens) (UniProt Q07343). As to the kind of experiment: qHTS Assay for Inhibitors of PDE-IV (AID 607; active = well fitted activation curve with a large enough effect in the main read-out, with a control signal flat, not every such curve was filed as active; note: % of control where 0% means no effect). The following applies: HEK293 ACTOne CNG channel cells, membrane potential fluorescence; series mostly up to 22.9 µM. In a few lines:
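Cell-based read-out of cAMP via a modified cyclic nucleotide-gated channel and membrane potential dye (535/590 nm) in HEK293 cells expressing PDE4 endogenously. Compounds tested up to 22.9 uM final; 100 uM RO 20-1724 reference.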

Experiment [8] has as its target Pyruvate kinase (Leishmania mexicana) (UniProt Q27686). The experiment is described as follows: qHTS Validation Assay for Inhibitors of Leishmania Mexicana Pyruvate Kinase (AID 945; active = well fitted curve in the direction sought with a large enough effect; an effect the other way counts as inactive or inconclusive;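 note: 0% = DMSO only neutral control wells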). The note with it: purified L. mexicana pyruvate kinase, enzyme activity, E451W mutant enzyme; series mostly up to 57.5 µM. The method in brief: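 qHTS eight-point titrations against 0.2 nM LmPYK (E451W) in imidazole buffer pH 7.2 with 0.5 mM PEP, 0.1 mM ADP; 1 h, room temperature. Readout: PKLight luminescence, normalized to neutral DMSO wells.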
Background: In qHTS, concentration-response curves come from the screen itself.

In experiment [9] the target is Alpha-galactosidase A (Homo sapiens) (UniProt P06280). The experiment is described as follows: Counterscreen for Glucocerebrosidase Inhibitors: qHTS Assay for Human alpha-Galactosidase at pH 4.5 (AID 992; active = well fitted curve in the direction sought with a large enough effect; an effect the other way counts as inactive or inconclusive; note: 0% is about no effect). The note with it: purified enzyme, fluorogenic substrate; series mostly up to 76.9 µM. The method in brief:
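Quantitative HTS: compounds tested from 0.7 nM up to 77 uM against 2 nM enzyme with 80 uM 4-MU alpha-D-galactopyranoside. The 20 min room-temperature reaction is stopped with 1M NaOH/1M glycine, pH 10.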
On the technique in general: Counterscreens check selectivity or assay interference.

The target in experiment [10] is alpha-glucosidase (Oryza sativa, rice) (UniProt Q653V4). As to the kind of experiment: Counterscreen for Glucocerebrosidase Inhibitors: qHTS Assay for Rice alpha-Glucosidase at pH 5.0 (AID 997; active = well fitted curve in the direction sought with a large enough effect; an effect the other way counts as inactive or inconclusive;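 note: 0% = full activity with enzyme and -100% = basal without enzyme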). The following applies: rice alpha-glucosidase enzyme activity; series mostly up to 76.9 µM. In a few lines: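 Rice alpha-glucosidase (4 nM final) with 400 uM 4-methylumbelliferyl-alpha-D-glucopyranoside in citrate buffer pH 5.0, 20 min at room temperature, stopped at pH 10; fluorescence 365/440 nm, compounds 0.7 nM–77 uM, AC50 from Hill fits.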

Experiment [11] can be described thus: qHTS Assay for Lipid Storage Modulators (AID 1519; calls by dose curve). The note with it: Drosophila S3 cells, BODIPY lipid droplet/cell ratio, laser cytometry, cells loaded with oleic acid; for activity change, negative = inhibition: at 25.7 µM (top of the series). In a few lines:
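Cells seeded at 5,000 per well were treated with compounds over a concentration series and loaded with oleic acid (400 uM, as added). Lipid droplet fluorescence (488 nm excitation, 500-530 nm channel) was read by laser-scanning cytometry and normalized to 20 uM Triacsin C.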

In experiment [12] the target is Ubiquitin carboxyl-terminal hydrolase 1 (Homo sapiens) (UniProt O94782). The experiment is described as follows: Inhibitors of USP1/UAF1: Pilot qHTS (AID 504865; active = well fitted curve in the direction sought with a large enough effect; an effect the other way counts as inactive or inconclusive;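 note: rhodamine fluorescence freed from ubiquitin-rhodamine substrate followed over time; top concentration of the series differs between compounds; % is set by controls: 0 for no effect and ±100 for the full control effect; nearly all actives have a fitted effect of over 35% in size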). The note with it: purified USP1/UAF1, Ub-rhodamine cleavage fluorescence; series mostly up to 54.9 µM. The method in brief:
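USP1/UAF1 complex (1nM) preincubated with compound 15 min at room temperature, then Ub-Rho substrate (150nM final) added. Fluorescence read kinetically at 480/540 nm, 6 reads every 60 seconds. Buffer: 50mM HEPES pH 7.8, 0.5mM EDTA, 0.1 mg/ml BSA, 1mM TCEP, 0.01% Tween-20.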

Experiment [13] can be described thus: NFAT Signaling Pathway (AID 444).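 Note: carbachol stimulus at about its EC50 of 1 µM final; % is set by controls: 0 for no effect and ±100 for the full control effect.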 The note with it: Jurkat NFAT-bla M1, carbachol, beta-lactamase ratio, 5 h. The method in brief: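 Jurkat cells with NFAT-driven β-lactamase reporter and co-expressed M1 receptor, stimulated with carbachol (final 1 uM, ~EC50), compound titration, 5 h at 37 °C. CCF4 loaded 1 h at RT; 460/530 nm ratio gave %activity and AC50.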

The mark [14] stands for this setting: measured here: cell count channel max response.
Setting [15] is: measured here: lipid channel max response.

Where “and” joins values, the source holds several entries; their conditions need not be identical. Equal entries are not always repeated. Results filed as inconclusive are left out. More than one record can exist for a structure, and the calls need not agree. Calls of active or inactive are those of the source. Unless noted, calls come from the whole dose curve; as a rule, active = well fitted curve in either direction with a large enough effect (not every such curve was filed as active); inconclusive = small, poorly fitted or top-dose-only effect, or another doubt; inactive = flat fitted curve, though single readings scatter.

Ubiquitin carboxyl-terminal hydrolase 1 (Homo sapiens), sequence (O94782 whole entry, looked up): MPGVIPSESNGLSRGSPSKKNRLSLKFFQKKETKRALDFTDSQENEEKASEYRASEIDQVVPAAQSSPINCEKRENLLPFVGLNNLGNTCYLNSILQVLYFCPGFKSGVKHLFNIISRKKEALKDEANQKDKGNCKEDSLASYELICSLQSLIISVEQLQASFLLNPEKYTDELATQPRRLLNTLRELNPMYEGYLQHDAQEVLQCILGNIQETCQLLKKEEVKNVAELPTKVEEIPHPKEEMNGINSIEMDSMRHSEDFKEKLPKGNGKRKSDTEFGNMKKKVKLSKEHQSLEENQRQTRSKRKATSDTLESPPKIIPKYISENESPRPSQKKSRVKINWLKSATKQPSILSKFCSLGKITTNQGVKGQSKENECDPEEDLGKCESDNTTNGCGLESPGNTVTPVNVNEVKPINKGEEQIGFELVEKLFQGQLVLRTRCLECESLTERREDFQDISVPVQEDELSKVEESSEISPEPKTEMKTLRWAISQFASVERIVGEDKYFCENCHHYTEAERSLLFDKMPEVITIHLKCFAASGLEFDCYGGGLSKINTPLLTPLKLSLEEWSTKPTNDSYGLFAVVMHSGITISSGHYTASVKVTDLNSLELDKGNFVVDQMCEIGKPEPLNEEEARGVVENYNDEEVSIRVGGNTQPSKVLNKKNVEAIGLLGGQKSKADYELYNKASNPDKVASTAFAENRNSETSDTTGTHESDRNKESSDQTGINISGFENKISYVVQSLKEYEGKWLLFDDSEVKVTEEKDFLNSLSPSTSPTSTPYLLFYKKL
3',5'-cyclic-AMP phosphodiesterase 4B (Homo sapiens), sequence (Q07343 whole entry, looked up): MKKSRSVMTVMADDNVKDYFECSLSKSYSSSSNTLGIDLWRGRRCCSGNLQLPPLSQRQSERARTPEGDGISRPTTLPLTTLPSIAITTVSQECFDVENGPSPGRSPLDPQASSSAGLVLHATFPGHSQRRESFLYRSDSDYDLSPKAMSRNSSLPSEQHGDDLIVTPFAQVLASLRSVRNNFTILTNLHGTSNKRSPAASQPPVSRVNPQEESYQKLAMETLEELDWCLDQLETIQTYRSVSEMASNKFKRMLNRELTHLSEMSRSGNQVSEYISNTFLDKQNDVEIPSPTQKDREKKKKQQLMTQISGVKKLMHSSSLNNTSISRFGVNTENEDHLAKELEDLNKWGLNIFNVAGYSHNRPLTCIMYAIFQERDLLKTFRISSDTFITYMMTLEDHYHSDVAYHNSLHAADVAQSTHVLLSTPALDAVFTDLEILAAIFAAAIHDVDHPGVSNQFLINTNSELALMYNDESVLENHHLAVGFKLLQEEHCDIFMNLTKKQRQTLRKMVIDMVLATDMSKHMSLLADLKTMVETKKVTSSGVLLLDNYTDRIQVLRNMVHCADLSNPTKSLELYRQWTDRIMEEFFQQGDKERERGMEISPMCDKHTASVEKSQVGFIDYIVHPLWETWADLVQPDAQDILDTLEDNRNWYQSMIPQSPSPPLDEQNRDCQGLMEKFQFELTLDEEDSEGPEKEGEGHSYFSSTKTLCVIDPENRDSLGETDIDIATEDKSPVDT
Glucocorticoid receptor (Homo sapiens), sequence (P04150 whole entry, looked up): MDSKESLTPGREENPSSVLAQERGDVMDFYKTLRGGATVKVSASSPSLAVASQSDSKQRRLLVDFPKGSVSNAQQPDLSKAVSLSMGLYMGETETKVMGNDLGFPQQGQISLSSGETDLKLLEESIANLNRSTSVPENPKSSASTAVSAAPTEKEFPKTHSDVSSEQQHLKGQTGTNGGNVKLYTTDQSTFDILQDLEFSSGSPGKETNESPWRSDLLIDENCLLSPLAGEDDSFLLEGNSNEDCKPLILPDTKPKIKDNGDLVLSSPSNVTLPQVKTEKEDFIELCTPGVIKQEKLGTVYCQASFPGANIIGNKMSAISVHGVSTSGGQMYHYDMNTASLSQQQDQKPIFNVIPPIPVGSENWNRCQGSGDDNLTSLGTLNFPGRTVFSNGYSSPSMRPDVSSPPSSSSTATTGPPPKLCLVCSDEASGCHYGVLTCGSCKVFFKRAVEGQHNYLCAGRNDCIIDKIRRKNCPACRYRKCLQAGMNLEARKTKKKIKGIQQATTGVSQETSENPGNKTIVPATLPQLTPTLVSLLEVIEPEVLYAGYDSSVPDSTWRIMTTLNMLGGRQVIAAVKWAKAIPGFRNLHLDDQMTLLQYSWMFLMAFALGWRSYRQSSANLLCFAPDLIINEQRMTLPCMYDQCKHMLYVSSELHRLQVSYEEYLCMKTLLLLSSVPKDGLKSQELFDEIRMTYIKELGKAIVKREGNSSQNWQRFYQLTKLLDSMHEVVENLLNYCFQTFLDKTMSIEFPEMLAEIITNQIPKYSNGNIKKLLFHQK
Alpha-galactosidase A (Homo sapiens), sequence (P06280 whole entry, looked up): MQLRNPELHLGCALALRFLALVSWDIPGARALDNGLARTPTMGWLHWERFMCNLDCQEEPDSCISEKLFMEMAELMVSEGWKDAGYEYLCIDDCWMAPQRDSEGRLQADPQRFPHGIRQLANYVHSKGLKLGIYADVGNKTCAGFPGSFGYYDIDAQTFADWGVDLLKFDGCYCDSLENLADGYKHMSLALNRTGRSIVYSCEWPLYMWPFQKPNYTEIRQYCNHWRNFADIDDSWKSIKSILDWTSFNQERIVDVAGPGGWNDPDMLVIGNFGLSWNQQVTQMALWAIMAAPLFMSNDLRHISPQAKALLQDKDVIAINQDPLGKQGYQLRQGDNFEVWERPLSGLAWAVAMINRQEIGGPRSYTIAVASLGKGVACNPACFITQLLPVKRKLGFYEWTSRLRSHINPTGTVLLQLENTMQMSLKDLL
Cytochrome P450 1A2 (Homo sapiens), sequence (P05177 whole entry, looked up): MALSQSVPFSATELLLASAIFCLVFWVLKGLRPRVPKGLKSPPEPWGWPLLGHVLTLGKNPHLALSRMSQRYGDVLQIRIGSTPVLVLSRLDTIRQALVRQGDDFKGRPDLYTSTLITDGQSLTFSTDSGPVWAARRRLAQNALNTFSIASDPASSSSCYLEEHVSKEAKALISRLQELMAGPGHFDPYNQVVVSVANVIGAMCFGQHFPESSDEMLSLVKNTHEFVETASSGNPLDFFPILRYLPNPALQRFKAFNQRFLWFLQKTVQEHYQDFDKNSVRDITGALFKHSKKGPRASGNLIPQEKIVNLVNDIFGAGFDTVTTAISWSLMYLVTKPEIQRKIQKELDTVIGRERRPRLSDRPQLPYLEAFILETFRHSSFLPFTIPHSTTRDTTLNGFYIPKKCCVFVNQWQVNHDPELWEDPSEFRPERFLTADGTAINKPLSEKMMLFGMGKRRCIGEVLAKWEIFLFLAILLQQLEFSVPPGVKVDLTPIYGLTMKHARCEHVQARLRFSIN
Pyruvate kinase (Leishmania mexicana), sequence (Q27686 2-499 E452W): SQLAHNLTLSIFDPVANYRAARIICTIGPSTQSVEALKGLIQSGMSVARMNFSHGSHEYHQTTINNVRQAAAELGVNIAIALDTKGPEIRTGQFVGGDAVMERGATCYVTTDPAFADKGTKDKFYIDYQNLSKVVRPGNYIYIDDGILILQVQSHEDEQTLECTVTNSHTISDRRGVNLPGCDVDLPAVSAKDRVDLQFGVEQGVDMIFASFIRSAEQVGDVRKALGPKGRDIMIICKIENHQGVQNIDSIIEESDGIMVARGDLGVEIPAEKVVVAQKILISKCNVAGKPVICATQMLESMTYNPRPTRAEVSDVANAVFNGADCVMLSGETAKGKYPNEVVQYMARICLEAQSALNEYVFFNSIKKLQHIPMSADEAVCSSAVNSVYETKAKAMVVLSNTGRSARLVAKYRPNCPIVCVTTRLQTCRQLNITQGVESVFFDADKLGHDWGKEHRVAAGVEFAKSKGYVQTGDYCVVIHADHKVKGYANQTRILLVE

Turning to `OCCN1CCN(CC/C=C2\c3ccccc3Sc3ccc(C(F)(F)F)cc32)CC1`, the activity change, negative = inhibition is 16.2% (inactive) in experiment [1] (at 17.2 µM (top of the series)), 29.4% (inactive) in [1] (at 38 µM (top of the series)) and -3.77% (inactive) in experiment [11]. In addition, the Potency in experiment [2] was 7.94 µM (active) and 5.01 µM (active); in [4], > 46 µM (inactive) and > 20.6 µM (inactive); in experiment [5], > 46 µM (inactive) and > 20.6 µM (inactive). Further, the activity, negative = inhibition was 5.96% (inactive) in [3] (at 17.2 µM (top of the series)) and -10.3% (inactive) in experiment [3] (at 38 µM (top of the series)). Besides, the Potency entry in experiment [6], in [7] and in [12] was “inactive” throughout. Further, the molecule was classed as inactive in [8], in [9] and in experiment [10]. Also, the max response in [11] (setting [14]) was -13.1%; in experiment [11] (setting [15]), -14.8%.

Turning to `CN1CCc2cccc3c2[C@@H]1Cc1ccc(O)c(O)c1-3`, the activity change, negative = inhibition is -20.2% (inactive) in experiment [1] (at 17.2 µM (top of the series)); -26.6% (inactive) in [1] (at 38 µM (top of the series)); -6.25% (inactive) in experiment [13] (at 17.2 µM (top of the series)); -15.4% (inactive) in experiment [13] (at 38 µM (top of the series)); 2.32% (inactive) in [11]. Further, the activity, negative = inhibition is 1.07% (inactive) in [3] (at 17.2 µM (top of the series)) and -10.2% (inactive) in [3] (at 38 µM (top of the series)). The Potency is > 46 µM (inactive) and > 20.6 µM (inactive) in experiment [4]; > 46 µM (inactive) and > 20.6 µM (inactive) in experiment [5]; “inactive and 15.8 µM (active)” in experiment [6]. The Potency entry in experiment [7] and in experiment [12] was “inactive” each time. Moreover, the result in experiment [8], in [9] and in experiment [10] was inactive. For the same molecule, the values for the max response in experiment [11] (setting [14]) and in experiment [11] (setting [15]) were 2.96% and 6.43%, respectively.

As for `C[C@@]12C[C@@H](O)[C@H]3[C@@H](CCC4=CC(=O)CC[C@]43C)[C@H]1CC[C@H]2C(=O)CO`, the activity change, negative = inhibition was 4.07% (inactive) in experiment [1] (at 17.2 µM (top of the series)); -3.18% (inactive) in experiment [1] (at 38 µM (top of the series)); 0.118% (inactive) in experiment [13] (at 17.2 µM (top of the series)); -0.571% (inactive) in [13] (at 38 µM (top of the series)); -3.75% (inactive) in [11]. Moreover, the activity, negative = inhibition in [3] (at 17.2 µM (top of the series)) was -0.637% (inactive); in experiment [3] (at 38 µM (top of the series)) it was -1.77% (inactive). For the same molecule, the Potency in experiment [4] was 74.2 nM (active) and 8.8 nM (active); in [5], 179 nM (active). Also, the Potency entry in experiment [7] and in [12] was “inactive” each time. For the same molecule, the max response is -3.56% in experiment [11] (setting [14]) and -9.53% in [11] (setting [15]).

Source of the values: PubChem BioAssay (NCATS).
